About 7,900 targets were measured; listed, in parts, are those with a hit and a random draw of the rest. About 0.6% of all pairs of compound and target were hits.
Tests used:
Assay in all cases: log2 fold change, soluble protein after heating vs DMSO (PISA); higher = thermal stabilisation; K562 cells, 10 uM, 30 min; active = over 0.2 and 3.5 SD of the protein, either way, in both replicates (recomputed)
[1] = compound: C1=CC=C(C=C1)[C@H](COC2=CC3=C(C=C2)NC(=O)N3)NC(=O)C4=CC=CN(C4=O)CC5=CC(=C(C=C5)F)F
In short: (§1)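 K562 cells at 2×10^6 cells/mL were given 10 μM compound for 30 min. Aliquots then went through 3 min of heating across 48°C-58°C, were pooled, and were extracted in PBS with 0.5% NP-40 at 4°C, and the supernatant after 21,000xg for 90 min was quantified by TMTpro 16plex LC-MS/MS with channel sums equalised. Thermal stability relative to control samples, from duplicates, is given as log2 fold change.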

[2] = compound: CC1=C(SC2=C1C(=N[C@H](C3=NN=C(N32)C)CC(=O)N)C4=CC=C(C=C4)Cl)C
In short: as §1

[3] = compound: CC1=C2C(=CC=C1)N=C(N(C2=O)C3=CC=CC=C3C)CN4C=NC5=C(N=CN=C54)N
In short: as §1

[4] = compound: Cc1sc2c(c1C)C(c1ccc(Cl)cc1)=N[C@@H](CC(=O)OC(C)(C)C)c1nnc(C)n1-2
In short: as §1

[5] = compound: c1ccc([C@@H]2C[C@H]2NC2CCNCC2)cc1
In short: as §1

Measured: log2 fold change

VPS8 (UniProt Q8N3P4)
inactive: [1] -0.08 | [2] 0.106 | [3] 0.042 | [4] -0.034 | [5] 0.017

WNK1 isoform 7 (UniProt Q9H4A3)
inactive: [1] -0.011 | [2] 0.023 | [3] 0.049 | [4] -0.007 | [5] -0.003

TMEM214 (UniProt Q6NUQ4)
inactive: [1] 0.023 | [2] 0.044 | [3] 0.005 | [4] -0.002 | [5] -0.024

TXNIP (UniProt Q9H3M7)
Chain of UniProt Q9H3M7 (Q9H3M7 whole entry, looked up): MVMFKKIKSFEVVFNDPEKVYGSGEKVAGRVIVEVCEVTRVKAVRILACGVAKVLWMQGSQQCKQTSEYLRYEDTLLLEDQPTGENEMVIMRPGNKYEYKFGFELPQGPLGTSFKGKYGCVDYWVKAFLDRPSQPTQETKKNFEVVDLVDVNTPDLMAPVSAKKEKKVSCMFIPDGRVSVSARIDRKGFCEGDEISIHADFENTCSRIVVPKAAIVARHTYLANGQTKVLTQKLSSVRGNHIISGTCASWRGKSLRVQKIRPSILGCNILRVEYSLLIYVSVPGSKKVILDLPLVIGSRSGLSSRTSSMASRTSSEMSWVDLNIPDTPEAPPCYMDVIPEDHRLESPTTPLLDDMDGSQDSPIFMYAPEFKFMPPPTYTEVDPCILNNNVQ
inactive: [1] -0.011 | [2] 0.148 | [3] -0.012 | [4] -0.039 | [5] -0.099

XPNPEP3 (UniProt Q9NQH7)
inactive: [1] -0.004 | [2] 0.018 | [3] 0.07 | [4] -0.009 | [5] 0.006

UBE2J1 (UniProt Q9Y385)
inactive: [1] -0.061 | [2] -0.011 | [3] 0.05 | [4] -0.039 | [5] -0.068

UBLCP1 (UniProt Q8WVY7)
inactive: [1] -0.066 | [2] 0.067 | [3] 0.066 | [4] -0.018 | [5] 0.011

UQCR10 (UniProt Q9UDW1)
Chain of UniProt Q9UDW1 (Q9UDW1 whole entry, looked up): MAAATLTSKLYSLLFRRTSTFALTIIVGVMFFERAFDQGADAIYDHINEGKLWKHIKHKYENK
inactive: [1] -0.032 | [2] 0.036 | [3] 0.142 | [4] -0.131 | [5] -0.009

VPS33A (UniProt Q96AX1)
inactive: [1] -0.039 | [2] 0.053 | [3] 0.147 | [4] 0.059 | [5] -0.041

UBXN8 (UniProt O00124)
inactive: [1] 0.3 | [2] -0.074 | [3] 0.192 | [4] 0.099 | [5] -0.055

UXT isoform 2 (UniProt Q9UBK9)
inactive: [1] 0.046 | [2] 0.063 | [3] 0.065 | [4] -0.005 | [5] -0.077

UGGT1 (UniProt Q9NYU2)
inactive: [1] 0.032 | [2] 0.027 | [3] -0.003 | [4] -0.007 | [5] -0.021

VPS11 (UniProt Q9H270)
Chain of UniProt Q9H270 (Q9H270 whole entry, looked up): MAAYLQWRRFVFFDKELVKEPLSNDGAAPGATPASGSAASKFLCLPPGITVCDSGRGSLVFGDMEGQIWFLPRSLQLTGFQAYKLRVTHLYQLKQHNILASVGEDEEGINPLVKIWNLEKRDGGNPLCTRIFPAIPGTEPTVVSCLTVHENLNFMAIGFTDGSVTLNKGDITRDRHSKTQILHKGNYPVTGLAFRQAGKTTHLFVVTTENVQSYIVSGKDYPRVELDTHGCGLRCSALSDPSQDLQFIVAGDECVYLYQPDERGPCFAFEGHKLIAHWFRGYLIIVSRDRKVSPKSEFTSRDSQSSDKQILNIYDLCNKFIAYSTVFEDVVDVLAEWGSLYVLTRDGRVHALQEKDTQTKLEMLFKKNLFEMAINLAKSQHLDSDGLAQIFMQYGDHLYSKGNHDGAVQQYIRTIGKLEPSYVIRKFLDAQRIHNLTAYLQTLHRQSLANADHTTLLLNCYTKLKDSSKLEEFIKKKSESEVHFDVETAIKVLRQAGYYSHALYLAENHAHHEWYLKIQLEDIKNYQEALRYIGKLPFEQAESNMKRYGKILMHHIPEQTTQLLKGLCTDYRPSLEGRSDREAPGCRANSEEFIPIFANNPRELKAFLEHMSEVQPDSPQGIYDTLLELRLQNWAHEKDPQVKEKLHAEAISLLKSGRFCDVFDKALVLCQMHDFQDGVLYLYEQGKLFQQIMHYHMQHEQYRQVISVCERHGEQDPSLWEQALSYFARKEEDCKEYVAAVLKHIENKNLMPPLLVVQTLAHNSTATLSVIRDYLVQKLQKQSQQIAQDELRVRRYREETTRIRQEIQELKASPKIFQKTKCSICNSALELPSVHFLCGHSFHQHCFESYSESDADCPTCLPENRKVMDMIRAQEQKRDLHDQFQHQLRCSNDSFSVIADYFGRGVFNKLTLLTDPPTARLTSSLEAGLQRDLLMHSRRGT
inactive: [1] -0.089 | [2] 0.014 | [3] 0.118 | [4] -0.001 | [5] -0.047

TMEM87B (UniProt Q96K49)
inactive: [1] 0.04 | [2] 0.083 | [3] -0.031 | [4] -0.036 | [5] 0.012

TRAPPC6B (UniProt Q86SZ2)
Chain of UniProt Q86SZ2 (Q86SZ2 whole entry, looked up): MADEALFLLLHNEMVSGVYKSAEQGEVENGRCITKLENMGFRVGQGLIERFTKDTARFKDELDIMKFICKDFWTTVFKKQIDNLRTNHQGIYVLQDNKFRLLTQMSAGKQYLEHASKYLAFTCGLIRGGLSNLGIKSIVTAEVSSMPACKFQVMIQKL
inactive: [1] -0.007 | [2] 0.061 | [3] 0.048 | [4] -0.033 | [5] -0.013

VDAC1 (UniProt P21796)
inactive: [1] 0.047 | [2] 0.008 | [3] -0.024 | [4] -0.007 | [5] 0.026

VWA3B isoform 6 (UniProt Q502W6)
inactive: [1] -0.161 | [2] 0.069 | [3] 0.162 | [4] 0.129 | [5] 0.064

WDR61 (UniProt Q9GZS3)
inactive: [1] -0.035 | [2] 0.04 | [3] 0.077 | [4] 0.032 | [5] 0.012

TMEM161B (UniProt Q8NDZ6)
inactive: [1] -0.076 | [2] 0.13 | [3] 0.018 | [4] 0.092 | [5] 0.08

VPS35L (UniProt Q7Z3J2)
inactive: [1] -0.046 | [2] -0.13 | [3] 0.011 | [4] -0.024 | [5] 0

VPS28 (UniProt Q9UK41)
inactive: [1] -0.075 | [2] 0.023 | [3] 0.064 | [4] 0.011 | [5] -0.01

WAPL isoform 3 (UniProt Q7Z5K2)
inactive: [1] -0.116 | [2] 0.021 | [3] 0.138 | [4] -0.08 | [5] 0.095

XPOT (UniProt O43592)
inactive: [1] -0.028 | [2] 0.06 | [3] 0.083 | [4] -0.002 | [5] -0.001

UBR2 (UniProt Q8IWV8)
inactive: [1] -0.16 | [2] 0.04 | [3] 0.009 | [4] -0.014 | [5] -0.28

UTP3 (UniProt Q9NQZ2)
inactive: [1] 0.049 | [2] -0.312 | [3] -0.041 | [4] 0.042 | [5] -0.007

TPM2 (UniProt P07951)
inactive: [1] -0.041 | [2] -0.117 | [3] -0.195 | [4] -0.017 | [5] 0.014

VAMP7 (UniProt P51809)
Chain of UniProt P51809 (P51809 whole entry, looked up): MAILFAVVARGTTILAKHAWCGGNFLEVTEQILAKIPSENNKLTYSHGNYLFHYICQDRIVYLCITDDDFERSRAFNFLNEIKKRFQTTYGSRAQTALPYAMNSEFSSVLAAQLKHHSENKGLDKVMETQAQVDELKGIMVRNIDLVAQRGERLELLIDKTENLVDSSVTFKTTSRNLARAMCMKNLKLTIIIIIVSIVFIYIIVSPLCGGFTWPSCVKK
inactive: [1] 0.007 | [2] 0.044 | [3] 0.077 | [4] -0.047 | [5] 0.015

VPS18 (UniProt Q9P253)
inactive: [1] 0.014 | [2] -0.052 | [3] -0.03 | [4] -0.03 | [5] 0.004

TUBA4A (UniProt P68366)
inactive: [1] -0.02 | [2] 0.077 | [3] -0.03 | [4] -0.01 | [5] -0.076

TUT4 (UniProt Q5TAX3)
inactive: [1] -0.029 | [2] -0.181 | [3] 0.214 | [4] -0.052 | [5] 0.153

VRK1 (UniProt Q99986)
inactive: [1] -0.13 | [2] 0.02 | [3] 0.178 | [4] -0.019 | [5] -0.136

TPR (UniProt P12270)
inactive: [1] 0.053 | [2] 0.014 | [3] 0.001 | [4] 0.083 | [5] 0.043

TNFAIP8 isoform 4 (UniProt O95379)
inactive: [1] -0.021 | [2] 0.026 | [3] 0.02 | [4] -0.042 | [5] -0.011

VKORC1 (UniProt Q9BQB6)
inactive: [1] -0.058 | [2] 0.132 | [3] 0.083 | [4] -0.183 | [5] -0.012

UTP14A (UniProt Q9BVJ6)
inactive: [1] 0.039 | [2] -0.276 | [3] -0.154 | [4] 0.124 | [5] 0.029

VPS72 isoform 2 (UniProt Q15906)
Chain of UniProt Q15906 (Q15906 whole entry, looked up): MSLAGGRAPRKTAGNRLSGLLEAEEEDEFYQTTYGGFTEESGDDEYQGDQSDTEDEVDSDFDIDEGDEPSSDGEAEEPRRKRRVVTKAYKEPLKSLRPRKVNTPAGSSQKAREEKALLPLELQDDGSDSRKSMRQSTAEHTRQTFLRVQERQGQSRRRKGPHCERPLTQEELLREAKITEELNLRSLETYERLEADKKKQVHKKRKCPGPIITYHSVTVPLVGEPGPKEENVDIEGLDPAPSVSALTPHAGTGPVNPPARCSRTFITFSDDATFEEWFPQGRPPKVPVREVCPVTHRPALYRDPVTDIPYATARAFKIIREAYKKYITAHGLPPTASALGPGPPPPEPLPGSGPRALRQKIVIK
inactive: [1] 0.123 | [2] -0.106 | [3] 0.055 | [4] 0.05 | [5] -0.013

WDR4 (UniProt P57081)
inactive: [1] -0.074 | [2] 0.048 | [3] -0.004 | [4] -0.025 | [5] -0.008

TMEM161A (UniProt Q9NX61)
Chain of UniProt Q9NX61 (Q9NX61 whole entry, looked up): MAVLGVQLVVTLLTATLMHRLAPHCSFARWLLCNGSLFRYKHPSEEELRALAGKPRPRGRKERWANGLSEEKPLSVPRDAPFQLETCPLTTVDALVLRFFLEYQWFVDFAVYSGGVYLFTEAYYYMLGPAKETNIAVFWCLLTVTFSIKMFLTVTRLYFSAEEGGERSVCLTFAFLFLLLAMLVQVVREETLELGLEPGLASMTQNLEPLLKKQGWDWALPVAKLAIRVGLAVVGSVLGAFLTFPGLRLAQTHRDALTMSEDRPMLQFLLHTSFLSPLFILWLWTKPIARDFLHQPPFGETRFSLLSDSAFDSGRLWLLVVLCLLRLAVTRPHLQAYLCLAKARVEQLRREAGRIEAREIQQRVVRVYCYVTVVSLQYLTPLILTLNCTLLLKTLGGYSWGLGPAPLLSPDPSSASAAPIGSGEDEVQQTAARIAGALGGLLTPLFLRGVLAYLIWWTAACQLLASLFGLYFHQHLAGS
inactive: [1] -0.055 | [2] 0.017 | [3] 0.098 | [4] -0.133 | [5] 0.003

TMEM8A (UniProt Q9HCN3)
Chain of UniProt Q9HCN3 (Q9HCN3 whole entry, looked up): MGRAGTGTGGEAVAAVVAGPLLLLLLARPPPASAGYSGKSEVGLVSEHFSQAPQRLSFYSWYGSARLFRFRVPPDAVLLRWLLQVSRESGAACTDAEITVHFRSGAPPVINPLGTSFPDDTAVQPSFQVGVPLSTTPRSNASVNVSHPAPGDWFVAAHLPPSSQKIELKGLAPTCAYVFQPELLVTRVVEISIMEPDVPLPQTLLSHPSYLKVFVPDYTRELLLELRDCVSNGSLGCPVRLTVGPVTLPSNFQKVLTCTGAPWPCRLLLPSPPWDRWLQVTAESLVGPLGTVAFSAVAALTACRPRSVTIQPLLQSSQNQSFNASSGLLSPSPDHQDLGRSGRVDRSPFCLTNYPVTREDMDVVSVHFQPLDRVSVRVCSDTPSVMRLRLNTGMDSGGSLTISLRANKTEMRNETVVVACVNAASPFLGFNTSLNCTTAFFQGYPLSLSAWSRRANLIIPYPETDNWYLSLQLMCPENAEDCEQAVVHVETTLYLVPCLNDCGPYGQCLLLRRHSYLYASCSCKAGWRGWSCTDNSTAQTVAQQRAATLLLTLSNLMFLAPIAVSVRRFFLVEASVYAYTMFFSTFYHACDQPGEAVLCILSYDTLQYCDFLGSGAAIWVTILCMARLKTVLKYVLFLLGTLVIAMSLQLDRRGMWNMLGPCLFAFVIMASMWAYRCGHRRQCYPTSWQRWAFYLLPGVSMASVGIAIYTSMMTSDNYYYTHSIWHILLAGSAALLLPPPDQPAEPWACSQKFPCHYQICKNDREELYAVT
inactive: [1] 0.017 | [2] 0.038 | [3] -0.011 | [4] 0.038 | [5] 0.094

WRB (UniProt O00258)
inactive: [1] 0.002 | [2] -0.007 | [3] -0.015 | [4] 0.005 | [5] 0.01

WASH2P (UniProt Q6VEQ5)
inactive: [1] 0.015 | [2] -0.015 | [3] 0.026 | [4] 0.041 | [5] 0.027

UGDH (UniProt O60701)
inactive: [1] 0.025 | [2] 0.052 | [3] 0.103 | [4] -0.04 | [5] -0.038

UBE2E3 (UniProt Q969T4)
inactive: [1] -0.076 | [2] 0.119 | [3] 0.115 | [4] -0.088 | [5] -0.023

U2AF2 (UniProt P26368)
inactive: [1] -0.004 | [2] 0.057 | [3] 0.045 | [4] 0.044 | [5] 0.005

WDR41 (UniProt Q9HAD4)
inactive: [1] -0.045 | [2] -0.08 | [3] -0.033 | [4] -0.03 | [5] 0.055

TTC38 (UniProt Q5R3I4)
inactive: [1] 0.046 | [2] 0.049 | [3] 0.032 | [4] -0.061 | [5] -0.016

WASHC5 (UniProt Q12768)
Chain of UniProt Q12768 (Q12768 whole entry, looked up): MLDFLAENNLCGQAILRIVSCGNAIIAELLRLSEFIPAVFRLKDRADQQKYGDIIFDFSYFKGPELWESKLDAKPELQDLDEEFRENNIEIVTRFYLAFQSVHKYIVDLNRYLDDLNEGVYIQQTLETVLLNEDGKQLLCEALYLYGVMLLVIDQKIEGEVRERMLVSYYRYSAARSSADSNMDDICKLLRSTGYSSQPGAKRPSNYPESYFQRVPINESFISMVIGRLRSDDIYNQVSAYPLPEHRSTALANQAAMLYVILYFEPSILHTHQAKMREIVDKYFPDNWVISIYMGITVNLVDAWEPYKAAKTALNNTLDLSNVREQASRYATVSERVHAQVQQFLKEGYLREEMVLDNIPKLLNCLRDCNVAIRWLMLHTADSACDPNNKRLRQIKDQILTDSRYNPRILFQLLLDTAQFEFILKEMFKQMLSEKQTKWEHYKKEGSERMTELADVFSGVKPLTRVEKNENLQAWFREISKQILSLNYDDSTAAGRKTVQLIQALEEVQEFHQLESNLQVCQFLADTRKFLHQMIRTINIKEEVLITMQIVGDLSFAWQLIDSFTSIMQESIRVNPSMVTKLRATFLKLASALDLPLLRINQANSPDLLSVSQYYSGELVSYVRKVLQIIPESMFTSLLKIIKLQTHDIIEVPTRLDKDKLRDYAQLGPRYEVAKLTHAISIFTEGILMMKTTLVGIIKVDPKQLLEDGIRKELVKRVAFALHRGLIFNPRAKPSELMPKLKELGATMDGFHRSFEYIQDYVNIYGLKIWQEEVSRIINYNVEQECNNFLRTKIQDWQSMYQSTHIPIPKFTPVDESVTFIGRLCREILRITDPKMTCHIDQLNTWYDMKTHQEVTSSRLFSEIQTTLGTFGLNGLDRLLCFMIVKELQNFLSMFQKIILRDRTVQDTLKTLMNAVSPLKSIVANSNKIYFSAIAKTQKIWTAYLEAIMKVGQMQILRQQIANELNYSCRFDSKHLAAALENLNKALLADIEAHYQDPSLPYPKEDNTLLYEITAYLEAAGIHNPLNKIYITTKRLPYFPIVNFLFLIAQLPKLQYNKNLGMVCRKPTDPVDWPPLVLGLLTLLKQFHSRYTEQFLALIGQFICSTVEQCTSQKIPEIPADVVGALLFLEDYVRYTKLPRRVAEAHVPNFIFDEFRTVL
inactive: [1] 0.034 | [2] 0.042 | [3] 0.09 | [4] 0.003 | [5] -0.041

WDCP (UniProt Q9H6R7)
inactive: [1] 0.013 | [2] 0 | [3] -0.015 | [4] 0.039 | [5] 0.145

VARS2, A0A0G2JL52
inactive: [1] -0.006 | [2] 0.006 | [3] 0.044 | [4] -0.004 | [5] -0.015

UBXN10 (UniProt Q96LJ8)
inactive: [1] 0.011 | [2] 0.014 | [3] 0.024 | [4] 0.018 | [5] 0.063

TMEM192 (UniProt Q8IY95)
Chain of UniProt Q8IY95 (Q8IY95 whole entry, looked up): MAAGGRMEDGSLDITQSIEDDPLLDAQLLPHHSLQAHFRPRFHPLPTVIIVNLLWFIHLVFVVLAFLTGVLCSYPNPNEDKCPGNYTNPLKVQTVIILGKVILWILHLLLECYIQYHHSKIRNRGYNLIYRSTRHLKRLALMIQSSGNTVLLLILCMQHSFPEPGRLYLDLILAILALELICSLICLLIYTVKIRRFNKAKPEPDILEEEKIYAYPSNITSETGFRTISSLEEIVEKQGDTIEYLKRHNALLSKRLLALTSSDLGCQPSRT
inactive: [1] 0.02 | [2] -0.03 | [3] 0.018 | [4] -0.024 | [5] 0.032

USP34 (UniProt Q70CQ2)
inactive: [1] -0.083 | [2] 0.081 | [3] 0.142 | [4] -0.003 | [5] 0.034

TRIM28 (UniProt Q13263)
inactive: [1] -0.029 | [2] 0.029 | [3] 0.017 | [4] -0.012 | [5] 0.009
